PubChem BioAssay (Tox21)
Results filed as inconclusive are left out. Values without a mark were called inactive. Calls follow the shape of the full dose curve.

Target: Thyrotropin receptor (Homo sapiens) (UniProt P16473)
Assay: qHTS assay to identify small molecule antagonists of the thyroid stimulating hormone receptor (TSHR) signaling pathway (AID 1259385); also: nearly all actives have a fitted effect of over 20% in size
Conditions: TSHR-HEK293 cAMP HTRF, TSH-stimulated antagonist mode; series mostly up to 92.4 µM; activity change, negative = inhibition: at the top concentration
Source text: U.S. Tox21 Program National Center for Advancing Translational Sciences [NCATS] NIH Chemical Genomics Center [NCGC] U.S. Environmental Protection Agency [EPA] National Institutes of Environmental Health Sciences [NIEHS] National Toxicology Program [NTP] U.S. Food and Drug Administration [FDA] Tox21 Assay Overview: TSHR is the receptor for thyrotropin (thyroid stimulating hormone or TSH), a member of the glycoprotein hormone family. TSH is released by the anterior pituitary gland and is the main regulator of thyroid gland growth and development. Upon binding circulating thyrotropin, a G-protein signal cascade activates adenylyl cyclase and […] cAMP concentration is increased. cAMP is a key second messenger involved extensively in cellular signal transduction pathways associated with the majority of G-protein coupled receptors (GPCRs). The activation of these GPCRs by neurotransmitters, lipids, nucleotides, peptides and hormones results in the activation or the inhibition of plasma membrane-bound adenylate cyclase through heterotrimeric G-proteins. A cell-based TSHR assay can be used to screen chemical compounds that modulate TSHR either in agonist or antagonist mode.
Tox21 Assay Protocol Summary: TSHR-Hek293 cells were dispensed at 800 cells/4uL/well in 1536-well white plates using a Multidrop dispenser. After the assay plates were incubated at a 37C/5% CO2 incubator for 18 hrs, 23 nL of compounds dissolved in DMSO, positive controls or DMSO only was transferred to the assay plate by a pin tool, followed by 1 ul medium containing Ro20-1724. For the antagonist mode screening, 1 uL of TSH was added on the top of the cell/compound mixtures to achieve a final agonist concentration of 1.5 ng/mL. After 30 min of incubation at room temperature, 2.5 ul/well of cAMP-d2 and 2.5 ul/well of anti-cAMP-cryptate were added respectively into the assay plates using a Flying Reagent Dispenser. The plates were incubated at room temperature for 1 hr. The fluorescence intensity in the plates was measured using an Envision plate reader. Each test compound was measured at 15 concentrations and in triplicates.
% is scaled to controls: 0 for no effect and ±100 for the full control effect.

Thyrotropin receptor (Homo sapiens), sequence (P16473 whole entry, looked up): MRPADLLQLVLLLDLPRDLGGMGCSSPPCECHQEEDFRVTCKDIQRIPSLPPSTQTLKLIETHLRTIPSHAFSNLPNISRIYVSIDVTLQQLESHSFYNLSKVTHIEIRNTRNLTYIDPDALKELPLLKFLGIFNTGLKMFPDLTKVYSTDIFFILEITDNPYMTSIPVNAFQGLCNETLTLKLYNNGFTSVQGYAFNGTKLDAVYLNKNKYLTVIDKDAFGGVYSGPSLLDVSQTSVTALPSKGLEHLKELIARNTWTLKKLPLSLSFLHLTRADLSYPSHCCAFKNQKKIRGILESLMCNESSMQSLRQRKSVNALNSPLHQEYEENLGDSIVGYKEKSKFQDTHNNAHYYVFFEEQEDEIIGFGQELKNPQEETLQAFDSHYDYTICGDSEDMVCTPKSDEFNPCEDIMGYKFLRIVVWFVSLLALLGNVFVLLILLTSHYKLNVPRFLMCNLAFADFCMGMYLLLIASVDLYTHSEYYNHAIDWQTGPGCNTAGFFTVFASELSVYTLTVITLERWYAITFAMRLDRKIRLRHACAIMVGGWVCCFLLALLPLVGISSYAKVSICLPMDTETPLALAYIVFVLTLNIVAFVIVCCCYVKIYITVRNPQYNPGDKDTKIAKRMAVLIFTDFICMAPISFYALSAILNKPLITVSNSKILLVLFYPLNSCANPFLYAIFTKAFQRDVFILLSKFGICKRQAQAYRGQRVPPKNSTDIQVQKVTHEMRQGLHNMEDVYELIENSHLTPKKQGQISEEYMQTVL

SMILES	activity change, negative = inhibition
CO[C@@]1(NC(=O)CSC[C@@H](N)C(=O)O)C(=O)N2C(C(=O)O)=C(CSc3nnnn3C)CS[C@@H]21	0.634% [at 42.5 µM]
C[C@H]1[C@H](NC(=O)/C(=N/OC(C)(C)C(=O)O)c2csc(N)n2)C(=O)N1S(=O)(=O)O (stereo in doubt)	-1.76% [at 42.5 µM]
CN1CCC(=C2c3ccccc3CCc3cccnc32)CC1	-14.9% [at 42.5 µM]
CC(C)(C)OC(=O)c1cccc(N)c1	1.38%
COc1ccccc1OCC1CNC(=O)O1 (stereo not given)	-0.247% [at 42.5 µM]
CCOC(=O)C(=O)CCCCCCl	-0.602% [at 42.5 µM]
CCCCS(=O)(=O)N[C@@H](Cc1ccc(OCCCCC2CCNCC2)cc1)C(=O)O	-0.181% [at 42.5 µM]
Cc1onc(-c2c(Cl)cccc2Cl)c1C(=O)Cl	0.232% [at 42.5 µM]
O=C(O)c1cc(C(=O)O)cc(C(=O)O)c1	2.74%
C[N+](C)(C)CCCCCCCCCC[N+](C)(C)C	1.22% [at 42.5 µM]
CC(CC=O)CC(C)(C)C (stereo not given)	2.08%
CC(=O)c1cnccn1	-2.09%
CC1=NN(c2cc(S(=O)(=O)O)ccc2Cl)C(=O)C1N=Nc1ccccc1 (stereo not given)	-0.609%
O=C(O)CC(C(=O)O)S(=O)(=O)O (stereo not given)	-1.69%
Cc1ccnc(NS(=O)(=O)c2ccc(N)cc2)n1	3.8% [at 42.5 µM]
c1coc(CNc2ncnc3nc[nH]c23)c1	-0.793%
CCCCc1ccc2c(n1)[C@@H](c1ccc(OC)cc1C[C@H](C)C(=O)O)[C@H](C(=O)O)[C@H]2c1ccc2c(c1)OCO2	-2.09%
CC(C)C[C@@H](N)C(=O)O	2.7% [at 19 µM]
COCCOC[C@H](CC1(C(=O)NC2CCC(C(=O)O)CC2)CCCC1)C(=O)Oc1ccc2c(c1)CCC2 (stereo not given in full)	-0.727%
C1CCC2(CCCCO2)OC1	2.14%

SMILES	activity change, negative = inhibition
O=C(c1ccccc1)C1(O)CCCCC1	2.05%
CC(C)=CCC/C(C)=C/C#N	1.93%
COc1ccnc(CS(=O)c2nc3cc(OC(F)F)ccc3[nH]2)c1OC (stereo not given)	-0.0396%
CCC1C(=O)OCC1Cc1cncn1C (stereo not given)	-4.08% [at 42.5 µM]
CCCCOCCOC(=O)COc1cc(Cl)c(Cl)cc1Cl	-3.79%
C[N+]1(C)[C@@H]2CC(OC(=O)[C@H](CO)c3ccccc3)C[C@H]1[C@@H]1O[C@@H]12 (stereo not given in full)	1.26% [at 42.5 µM]
CC(C)C(=O)OC(=O)C(C)C	2.66%
Cc1ncc(COP(=O)(O)O)c(C=O)c1O	-1.73% [at 42.5 µM]
O=[N+]([O-])c1cncn1CCN1CCOCC1	0.0496% [at 42.5 µM]
CCOc1ccc2nc(S(N)(=O)=O)sc2c1	2.02% [at 42.5 µM]
O=C(O)Cc1csc(-c2ccc(Cl)cc2)n1	-1.5% [at 42.5 µM]
CC(C)COC(=O)c1ccc(N)cc1	-3.64% [at 42.5 µM]
O=Cc1cccc(Br)c1	-1.99%
O=S(=O)(O)c1cccc(S(=O)(=O)O)c1	2.72%
CC1=NS(=O)(=O)c2cc(Cl)ccc2N1	-4.31% [at 42.5 µM]
CCCc1nn(C)c2c(=O)[nH]c(-c3cc(S(=O)(=O)N4CCN(C)CC4)ccc3OCC)nc12	-9.46% [at 42.5 µM]
CC1CCC(CO)CC1 (stereo not given)	1.29%
CC(CO)(CO)[N+](=O)[O-]	-3.61%
C=CCOCC(O)CO (stereo not given)	2.21%
COc1cccc(OC)c1C(=O)N[C@@H]1C(=O)N2[C@@H]1SC(C)(C)[C@@H]2C(=O)O	-0.187% [at 42.5 µM]
